The list is not random: actives were taken first. Their share in the collection is about 3.4%.
HIF-2a block = HIF-2a reporter inhibitors, primary screen, luminescence, 786-0 RCC cells; 786-0 RCC cells HIF-2a reporter, luciferase luminescence, overnight; inhibition, % at 18.8 µM; actives 0.72% (n = 360,000);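 active = inhibition of the luminescence signal of 40% or more relative to plate controls, in a single-dose primary screen at 18.75 µM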
TROY signal inh = inhibitors of TROY-driven NF-kB signaling, primary screen, Q293 LMP1-TROYcd cells, NF-kB luciferase, uHTS; Q293 LMP1-TROYcd NF-kB luciferase reporter, 4 h; inhibition, % at 10 µM; actives 0.98% (n = 360,000);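 active = compounds whose plate-normalised and pattern-corrected inhibition of the luciferase reporter signal at the single screening dose is 50% or more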
TWEAK-Fn14 inh = inhibitors of TWEAK-Fn14 signaling, primary screen, luciferase reporter cells, uHTS; TWEAK-stimulated Fn14 reporter cells, luciferase luminescence, 8 h; inhibition, % at 10 µM; actives 2% (n = 360,000); AID 1159606, 2016; in the data active = inhibition above about 50%
EBV LMP1 NFkB = EBV LMP1-driven NF-kappaB luciferase reporter inhibitors, primary screen, cell-based, luminescence, single point. inhibition, % at 12.5 µM. AID 504558, 2011. LMP1-induced NF-kappaB luciferase reporter cells. actives 0.69% (n = 350,000); in the data active = inhibition above about 41%; inconclusive = no clear call, values can overlap the other calls;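 also: 0% = neutral control wells and 100% = reference inhibitor control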
Shn3 inh set2 = reduction of Shn3 3'UTR firefly luciferase signal, primary screen, Schnurri-3 inhibitor project, cell-based, Clone20 osteoblasts, set 2. Clone20 osteoblast Shn3 3'UTR firefly luciferase, 24 h. inhibition, % at 12.5 µM. actives 0.52% (n = 360,000). AID 588674, 2011;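 active = mean inhibition of at least 75% with every replicate also reaching 75%; inconclusive = mean inhibition at least 75% but some replicate below; inactive = mean inhibition below 75%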;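 also: 0% = median of neutral control wells and 100% = pilot-screen positive control compound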
MITF TRPM1 inh = inhibitors of MITF-dependent TRPM1 promoter reporter, primary screen, cell-based, SK-MEL-5, single point, luciferase; inhibition, % at 12.5 µM; SK-MEL-5 TRPM1 promoter luciferase, 24 h; actives 0.83% (n = 330,000);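 active = mean inhibition across replicates of 60% or more, whatever share of single replicates reaches that level; inconclusive = some that reach 60%, reason not given; inactive = mean inhibition across replicates below 60%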
Active calls of the source: *; ? = inconclusive; . = no result shown.

SMILES	HIF-2a block	TROY signal inh	TWEAK-Fn14 inh	EBV LMP1 NFkB	Shn3 inh set2	MITF TRPM1 inh
O=C(COC(=O)C1CCN(c2ccc(C(F)(F)F)cn2)CC1)NCc1ccc(F)cc1	-3	-17	-10	1	5	-9
O=C(Cn1ccc2ccccc2c1=O)NCCC(=O)Nc1ccc2c(c1)OCCO2	14	36	57*	21	11	-20
O=C(Nc1cc(Cl)ccc1-n1cncn1)c1ccco1	19	-10	9	0	12	24
O=C1Nc2cc(C(=O)N3CCOCC3)ccc2S/C1=C/c1ccccc1F	-8	4	25	-26	0	.
O=C(C1=C(c2ccccc2)C(=O)c2ccccc2C1=O)c1ccccc1	-29	62*	97*	90*	93*	64*
COc1cc(C)ccc1OCC(=O)OCC(=O)c1[nH]c(C)c(C(C)=O)c1C	18	-1	-9	0	8	-10
Cc1cccc(C)c1OCC(=O)NNC(=O)c1ccoc1C	8	.	51*	1	5	-2
COc1cccc(CN(C)C(=O)c2ccc(COc3ccc(Cl)cc3)cc2)c1OC	-214	-15	1	-21	-25	-81
CN(C)CCCN(Cc1cc2cc3c(cc2[nH]c1=O)OCO3)C(=S)Nc1cccc(Cl)c1	-102	51*	28	4	-7	-22
CN1CCN(C(c2ccc(Cl)cc2)c2cc(Cl)c3cccnc3c2O)CC1 (stereo unspecified)	50*	-4	28	-9	77	43
O=C(NCc1ccccn1)c1ccc(NS(=O)(=O)c2ccccc2)cc1	-2	-2	-23	7	0	3
COc1ccc(NC(=O)c2oc3ccccc3c2NC(=O)c2ccco2)cc1	-80	7	55*	16	9	-19
CC(C)C[C@H]1CNC(=S)N1CC1CCN(CC2CCC(C(C)(C)C)CC2)CC1 (stereo partly specified)	-13	3	-5	18	93*	31
COc1ccc(OC)c2c1sc(=NC(=O)C1CC1)n2C	8	5	-21	-4	13	21
COc1ccc(/C=C/C(=O)Nc2ccc(OC)nc2)cc1	-99	-39	13	-14	-8	-7
COc1cc(/C=C2\SC(N)=NC2=O)cc(Cl)c1O	18	-18	10	7	-5	8
C=CC(=O)N1C/C(=C/c2ccc(F)cc2)C(=O)/C(=C\c2ccc(F)cc2)C1	82*	79*	106*	89*	91*	96*
CC(=O)N(/N=C1\Sc2ccccc2C1=O)c1ccc(C)cc1C	22	38	91*	14	64	45
CCCCn1nnnc1C1(C)CCC(=O)N1CC(F)(F)F (stereo unspecified)	-2	5	4	.	.	.
C[C@H](CO)N1C[C@H](C)[C@H](CN(C)Cc2ccc(Oc3ccccc3)cc2)Oc2cc(Br)ccc2S1(=O)=O	-20	3	13	-6	34	.
O=C(CSc1nc2nc(-c3cccs3)cc(C(F)(F)F)c2c(=O)[nH]1)Nc1ccc(F)c(F)c1	21	49	70*	-6	-3	15
COc1ccc(C(=O)Nn2c(SCC(=O)NCc3ccccc3)nc3ccccc3c2=O)cc1	-2	78*	85*	24	-2	-8
COc1ccc(NC(=O)c2cc(-c3ccccc3O)n[nH]2)cc1Cl	-64	-24	1	4	1	-4
COC(=O)c1ccccc1NC(=S)N(Cc1ccc2c(c1)OCO2)Cc1cc2cc(OC)ccc2[nH]c1=O	-1	2	31	7	89*	1
O=C1/C(=C\c2ccccc2)CCC/C1=C/c1ccccc1	-11	-15	13	-26	7	10
CCC(C)(C)n1nnnc1C(c1cc(OC)ccc1OC)N1CCN(Cc2ccccc2)CC1 (stereo unspecified)	18	-18	-13	10	53	-1
CC1(C)CC(N2CCC(=O)N(C3CC(C)(C)NC(C)(C)C3)C2)CC(C)(C)N1	-2	.	80*	2	1	-6
CCOc1ccccc1OCCCC(=O)N1CCN(S(=O)(=O)c2ccc(Cl)cc2)CC1	9	4	0	70*	-6	7

Screening results: PubChem BioAssay, several laboratories
